173 sequences from PMC6212790, “How bacterial xenogeneic silencer rok distinguishes foreign from self DNA in its resident genome” can be followed below.

The full ranking holds about 33,000 sequences; the median of “e-score” is about -0.037, and the highest 2% start at about 0.34. The entries come from a sample that favours the highest values as a whole.

This test concerns the target T1, GST-Rok (full length) (Bacillus subtilis subsp. subtilis str. …, UniProt O34857 1-191).
T1 sequence: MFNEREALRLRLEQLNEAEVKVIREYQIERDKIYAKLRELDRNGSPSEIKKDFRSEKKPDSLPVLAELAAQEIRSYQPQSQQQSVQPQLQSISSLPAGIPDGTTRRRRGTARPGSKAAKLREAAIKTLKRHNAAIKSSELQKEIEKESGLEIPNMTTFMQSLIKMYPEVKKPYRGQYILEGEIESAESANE
The test can be described thus: protein binding microarray; Rok is a gene silencer of Bacillus subtilis; high values mean tight binding. The following applies: protein: recombinant; tags: GST (pTH5325, pDEST15-Magic modified); dsDNA, one strand shown. The procedure, abridged: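 Every oligonucleotide joins a 25-mer constant primer to a 35-mer variable part drawn from a de Bruijn sequence of order 10, so each non-palindromic 8-mer appears at least 32 times and each palindromic 8-mer 16 times. The preference for every 8-mer is reported as a unitless, rank-based enrichment score (E-score). This score spans 0.5 for the most favored 8-mer to −0.5 for the most disfavored.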
As to ATAATTTA, the binding signal came to 0.397 E-score. On to ATTCTACG, for which the binding signal was found to be 0.18 E-score.

As for GAACCTAC, the binding signal was 0.15 E-score.

In the case of GCGCTTCA, the binding signal was -0.0884 E-score.

In the case of GAACTATA, the binding signal stood at 0.289 E-score.

For the sequence CATCACAG, the binding signal came out at -0.0903 E-score.

As to GTATTAAA, the binding signal was 0.109 E-score.

For the sequence GTTTGTAA, the binding signal was found to be 0.172 E-score. The figure for CTGCTTTA is 0.0813 E-score.

For the sequence AACAACTA, the binding signal came to 0.292 E-score. The figure for GTCTAGCA is -0.0242 E-score; for CTAGGAAC it is -0.0546 E-score; for CACTAATG it is 0.154 E-score. The figure for GTATACTA is 0.378 E-score. The figure for ATACTTAA is 0.0668 E-score.

For TGTTAACA, the binding signal is 0.207 E-score. The figure for ACCGATAC is 0.117 E-score. The figure for GGTAAAAA is 0.349 E-score; for AGGACTAC it is -0.0384 E-score. The figure for GAAATATA is 0.283 E-score; for AAAACTGT it is -0.0241 E-score.

On to GCAAATCA, for which the binding signal is 0.0652 E-score. For the sequence AATATAGC, the binding signal amounted to 0.32 E-score. For CTAGTTTC, the binding signal came to 0.413 E-score. The figure for AGATATTG is 0.196 E-score.

CGTACAAA: the binding signal is 0.194 E-score. The figure for TACTACAA is 0.357 E-score; for GTCATAAA it is 0.154 E-score. The figure for GATTCTGC is -0.0394 E-score; for ATTAACAG it is 0.0334 E-score; for CCGCTCAG it is -0.0853 E-score. The figure for GCATGGAA is -0.193 E-score; for GCTATCAC it is 0.244 E-score; for ACTACAAT it is 0.344 E-score. ATATTGTA: the binding signal was found to be 0.375 E-score. In the case of TAGTCTGA, the binding signal was 0.148 E-score. Take ACTAATTC: the binding signal turned out to be 0.359 E-score.

Regarding CACTACTC, the binding signal was determined as 0.00906 E-score. The figure for AACCTAAA is 0.102 E-score; for CCAAACTC it is -0.0373 E-score; for AATGGAGT it is 0.0603 E-score. The figure for AGCACTGC is -0.181 E-score; for ACTTACCT it is 0.0398 E-score; for GGGTAGTA it is 0.238 E-score.

As to CTACTACA, the binding signal was found to be 0.339 E-score. The figure for GATATTAC is 0.364 E-score; for AACTACTT it is 0.418 E-score. The figure for ATTAACTA is 0.398 E-score. In the case of GGGATATA, the binding signal was 0.221 E-score.

Take ACCTAGAA: the binding signal is 0.109 E-score.

Take GTGTAGTA: the binding signal was 0.379 E-score. For ACGGTAGT, the binding signal was found to be 0.373 E-score. The figure for TATATTGA is 0.278 E-score; for AGTTGTGC it is 0.157 E-score. With GATATAGA, the binding signal amounted to 0.228 E-score. The figure for CACTACTG is -0.0214 E-score; for CAATTTAC it is 0.288 E-score; for GGGTAATA it is 0.234 E-score. Regarding AAGACGTA, the binding signal is 0.132 E-score. The figure for GCTAATTA is 0.325 E-score; for ATAGCGAG it is -0.0541 E-score; for GCATGTAC it is 0.0911 E-score. The figure for CACTGCTA is 0.106 E-score. On to AACGTTAG, for which the binding signal came out at 0.344 E-score. For the sequence AATATCTA, the binding signal was determined as 0.392 E-score. For the sequence ATATATCA, the binding signal stood at 0.398 E-score. The figure for GCAAACTA is 0.386 E-score; for GGTAGGTA it is 0.304 E-score; for AAGTTGAT it is 0.0883 E-score. As to AGTTACTC, the binding signal turned out to be 0.188 E-score. As for CGCTATTA, the binding signal stood at 0.211 E-score. The figure for ATAATCTA is 0.352 E-score.

In the case of CTTACGTA, the binding signal amounted to 0.179 E-score. On to CTTATAGA, for which the binding signal is 0.112 E-score. The figure for ACCGGCAT is -0.0275 E-score; for ATGTATAG it is 0.244 E-score; for AAGAGCGA it is -0.102 E-score. The figure for GATAGTAA is 0.406 E-score; for ATCGTTTG it is -0.0128 E-score; for ACGTAGAT it is 0.222 E-score. Consider TACCGGTA, for which the binding signal was determined as 0.37 E-score. The figure for CTAAAGAG is 0.00604 E-score. The figure for CAATATCA is 0.183 E-score; for ATGATAGA it is 0.342 E-score; for ACCTACAA it is 0.265 E-score.

Take CATGGTAC: the binding signal is 0.13 E-score. The figure for AGGGTACG is -0.168 E-score; for AACTAGAG it is 0.107 E-score; for ATGCAGGA it is 0.0987 E-score. The figure for TAAAACGA is 0.111 E-score; for TGCTACCA it is 0.152 E-score. The figure for AATAGAAC is 0.0621 E-score; for AGCACATG it is -0.117 E-score; for ACGGTAAA it is 0.349 E-score. In the case of ATATCTAC, the binding signal stood at 0.393 E-score.

For CCTCTAAC, the binding signal is -0.0188 E-score. CAATATTC: the binding signal was determined as 0.21 E-score. The figure for CCTGGTCA is -0.133 E-score; for ATTAATCA it is 0.232 E-score; for AAGTATAA it is 0.142 E-score. The figure for TCGTTCAA is 0.0056 E-score; for ACTAGTGG it is 0.00757 E-score.

For the sequence ATCTACCA, the binding signal was 0.48 E-score. In the case of ACTACTAT, the binding signal is 0.465 E-score.

For the sequence CAACGACG, the binding signal stood at -0.1 E-score. Turning to CTCTATTC, the binding signal was 0.00987 E-score. The figure for AGCTATAA is 0.25 E-score; for CCCGGCAC it is -0.109 E-score; for ACCTAGGG it is -0.142 E-score.

On to TATATCGA, for which the binding signal is 0.304 E-score.

Regarding GATACCTA, the binding signal amounted to 0.34 E-score. Consider AATATAAA, for which the binding signal was determined as 0.266 E-score. The figure for CACTACCA is 0.221 E-score; for CGATCTAG it is 0.214 E-score.

Take TATGGTCA: the binding signal was -0.0127 E-score. Take TGAACCCA: the binding signal was found to be -0.0568 E-score. As for AACCTACG, the binding signal amounted to 9.3e-05 E-score. In the case of ACGCCAAT, the binding signal is -0.0858 E-score. The figure for CATTGACA is 0.0572 E-score; for CCTGAGCA it is -0.194 E-score; for ATAGTTTA it is 0.346 E-score. Consider ATTGGTAA, for which the binding signal stood at 0.265 E-score. The figure for CGTAGCGA is 0.0631 E-score; for CGCCAGTA it is -0.111 E-score. The figure for AAGTACTC is 0.165 E-score. Take GGTAGAAA: the binding signal turned out to be 0.472 E-score. The figure for AAGGGTTA is -0.101 E-score. With CACGCTTA, the binding signal is -0.0251 E-score. The figure for AAACTCTC is 0.106 E-score; for TATAACCA it is 0.27 E-score; for GCATGCTA it is 0.111 E-score. The figure for AGGATGAT is -0.0933 E-score; for AATATTAC it is 0.239 E-score.

TACAAACA: the binding signal amounted to 0.369 E-score.

As for AGCGGCTC, the binding signal amounted to -0.196 E-score. The figure for ACTAGACG is -0.0512 E-score. CAAGCAGC: the binding signal came to -0.0674 E-score. The figure for GTGACGTA is 0.0931 E-score; for GCAATACA it is 0.115 E-score. The figure for ATCTAATC is 0.351 E-score. CTACAGGA: the binding signal was -0.04 E-score. AGCTACTA: the binding signal worked out at 0.291 E-score.

As for CATACATG, the binding signal worked out at 0.143 E-score. The figure for CTTATAAA is 0.0863 E-score. Consider ATTAACTG, for which the binding signal stood at 0.14 E-score. The figure for ATATACCA is 0.411 E-score; for AAAATAGA it is 0.325 E-score. Consider ACATTAAT, for which the binding signal is 0.245 E-score.

In the case of GATATAAA, the binding signal is 0.33 E-score. The figure for CAACTGAA is -0.0305 E-score; for AGATTGGC it is 0.136 E-score; for ACCGGCAG it is -0.0541 E-score. With ATACGTAA, the binding signal amounted to 0.323 E-score. In the case of ATATAATG, the binding signal was determined as 0.303 E-score.

Regarding ACCGGTAA, the binding signal was 0.255 E-score. With GATATGGA, the binding signal turned out to be 0.139 E-score.

Consider CGGTAATA, for which the binding signal turned out to be 0.372 E-score.

On to TATGTAGA, for which the binding signal came out at 0.292 E-score. Consider CACGCTGA, for which the binding signal was found to be -0.189 E-score. Consider GCAATGTA, for which the binding signal is 0.23 E-score.

With AAAAAGTT, the binding signal was 0.0934 E-score.

Take CTAAGGCC: the binding signal came out at -0.158 E-score. The figure for GACTGATA is 0.238 E-score. For CGTATATA, the binding signal was 0.28 E-score. For ATTCTATC, the binding signal turned out to be 0.348 E-score. The figure for AAGGATCA is -0.129 E-score; for TTATAAAA it is 0.236 E-score; for CATATCTA it is 0.293 E-score. With ATAAATAA, the binding signal stood at 0.329 E-score. In the case of TCTTAAGA, the binding signal was 0.00924 E-score. For ACCTCCAA, the binding signal amounted to -0.0283 E-score. The figure for ACTGATAT is 0.242 E-score. As to TAATATCA, the binding signal worked out at 0.338 E-score.
